SARS PLpro yeast: SARS-CoV PLP inhibition in yeast | S. cerevisiae expressing SARS-CoV PLpro, growth rescue | Potency, µM (titrated, usually from 32.9 µM), inactives show top-dose activity, positive = growth rescue, most hits filed as activators | 330,000 compounds, 0.19% hits; further: potency means the concentration at half of the fitted maximal effect; 0% is about no effect; nearly all actives have a fitted effect of over 55% in size
Pf growth 48h: P. falciparum growth inhibition at 48 hours (one generation); P. falciparum luciferase growth in erythrocytes, 48 h; Potency, µM (top dose mostly 28.7 µM), without a hit: top-dose activity change, negative = inhibition, hits mostly inhibitors; 310,000 compounds, 5.9% hits; AID 504832; active means well fitted inhibition curve with a large enough effect; inconclusive means small, poorly fitted or top-dose-only effect, or another doubt; inactive means no such curve, though single readings can be large or run the other way; further: potency means the concentration at half of the fitted maximal effect; on the % scale 0 is the no-effect control and ±100 the full control effect
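Luciferase-expressing parasites in RBCs, 2% Hct / 0.1% parasitemia final; RPMI 1640 + 0.5% Albumax; 37 C, 5% CO2, one generation; luminescence read-out, lower signal = inhibition.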
Shiga inhibitor: blocks Shiga toxin action in Vero cells; 290,000 compounds, 9.2% hits; Vero cells, Shiga toxin protein synthesis inhibition reporter; inhibition, % at 38.7 µM; AID 2315; in the data active means inhibition mostly above about 28%, no sharp cut-off; inactive means mostly below about 43%; further: 0% is about no effect
CHX counter: counter-screen for Shiga toxin inhibitors: cycloheximide protein synthesis inhibition; max response, %; cell reporter, cycloheximide protein synthesis inhibition counterscreen; 300,000 compounds, 12% hits; in the data active means max response mostly above about 13%, no sharp cut-off; inactive means mostly below about 14%; further: read at 38.3 µM for the half of the compounds with a filed dose; 0% is about no effect
Pf growth 96h: inhibits malaria parasite growth, 96 h. P. falciparum luciferase reporter growth, 96 h. Potency, µM (doses to about 28.7 µM), for the others: at the highest dose activity change, negative = inhibition, hits mostly inhibitors. 320,000 compounds, 6.9% hits; active means well fitted inhibition curve with a large enough effect; inconclusive means small, poorly fitted or top-dose-only effect, or another doubt; inactive means no such curve, though single readings can be large or run the other way; further: potency means the concentration at half of the fitted maximal effect; on the % scale 0 is the no-effect control and ±100 the full control effect
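Delayed-death screen, second-generation endpoint: infected erythrocytes, 2% hematocrit, 0.05% parasitemia final; 96 hours at 37 C, 5% CO2; luciferase detection reagent; luminescence decrease equals reduced growth.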
NS1 function inh: blocks influenza NS1 protein function. Potency, µM (highest dose often 46.1 µM), without a hit: at the highest dose activity, positive = more growth. 270,000 compounds, 0.4% hits. AID 2326; further: potency means the concentration at half of the fitted maximal effect; actives are rising curves; nearly all actives have a fitted effect of over 50% in size
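Read-out: OD600 growth recovery of NS1-expressing budding yeast. Cells grown overnight at 30C in -URA glucose medium, washed, resuspended and diluted 1:100 in 2% galactose assay medium, pH 6.0. Same strain lacking NS1 served as positive control.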
* = called active by the depositor; ? = inconclusive; · = not tested or not shown; [ ] = remark or other dose. In the library only some 21% were active in any assay of this set; here they are far more common. Unless noted, the call rests on the fitted dose curve.

SMILES	SARS PLpro yeast	Pf growth 48h	Shiga inhibitor	CHX counter	Pf growth 96h	NS1 function inh
COC(=O)C1(C(C[N+](=O)[O-])c2ccc(C)cc2)C(=O)NCC1c1ccco1 (stereo not drawn)	-1.1%	-2.5%	19.1	-1.5	-0.5%	-5.7%
CCN1CCCc2cc(CN(CCN3CCOCC3)C(=S)Nc3ccc(OC)c(Cl)c3)ccc21	2.3%	?	7.8	2.6	18.5µM*	·
O=C(NCc1ccccc1F)C1CCCN(S(=O)(=O)c2ccc(-n3cnnn3)cc2)C1 (stereo not drawn)	1.8%	13.9%	-6.7	-0.7	-6.0%	7.1%
COc1c2ccoc2nc2c(OC)c(OCC(OC(C)=O)C(C)(C)O)ccc12 (stereo not drawn)	0.9%	25.4%	-18.3	-2.4	46.8%	-2.4%
Cc1ccc(N2C(=O)N(CC(=O)N3c4ccccc4CC3C)C(=O)C2C)cc1 (stereo not drawn)	-0.5%	6.1%	·	·	-5.6%	·
CSCCC(NC(=O)COc1ccccc1)C(=O)N1CCCC(C(F)(F)F)C1 (stereo not drawn)	-3.7%	?	·	·	-2.2%	·
CC(C)=C1SC(N2CCCCC2)=NC1=O	-10.6%	·	-4.0	10.6	?	1.5%
CCn1c(=O)c2sccc2n(Cc2ccccc2)c1=O	9.5%	?	-8.9	4.8	-10.0%	10.7%
COCCNC(=O)c1cc(-c2cccc(OC)c2)on1	0.6%	232.3%	74.3*	42.5*	4.9%	-6.4%
CC(C)CC1(C(=O)NCCc2c[nH]c3ccccc23)C=CCN1C(=O)c1ccccc1 (stereo not drawn)	-2.6%	?	10.9	10.2	10.4µM*	-7.2%
Fc1ccccc1Cn1c2[n+](c3ccc(C(F)(F)F)cc31)CCCCC2	-1.7%	?	-6.7	0.9	2.33µM*	·
C/C(=N\Nc1nncc2ccccc12)c1ccc(C(C)(C)C)cc1	7.8%	10.0%	97.5*	41.9*	?	-0.4%
CCc1ccc(OCC(=O)N/N=C/c2ccc(OS(=O)(=O)c3ccc(C)cc3)c(OC)c2)cc1	22.2%	?	8.6	12.8*	?	23.7%
Cc1ccc(C2(c3ccccc3)NC(=O)N(CC(=O)N3CC(=O)Nc4ccccc43)C2=O)cc1C (stereo not drawn)	2.1%	2.33µM*	·	·	3.7µM*	·
O=C(CCCOc1ccc(Cl)cc1)N1CCCCC1	-6.8%	70.3%	85.5*	40.3*	·	-18.3%
N#Cc1ccc(/C=N/NC(=O)CCc2ccc(S(=O)(=O)N3CCOCC3)cc2)cc1	-20.2%	?	8.1	-3.4	6.57µM*	-12.8%
NC(CCl)=N[C@H]1CN2CCC1CC2	·	·	·	·	·	-4.1%
Cc1ccccc1NC(=O)CN1C(=O)CSc2ccc(S(=O)(=O)N3CCCCC3)cc21	1.1%	?	20.6	12.1	-3.9%	2.3%
COc1cccc(-c2csc(N3CCN(Cc4ccccc4)CC3)n2)c1	?	?	32.4	17.6*	·	-15.0%
COC(=O)c1cccc2nc3c(C(C)O)cccc3nc12 (stereo not drawn)	0.9%	-2.5%	21.7	8.1*	?	-9.2%
O=C1/C(=C/c2cccs2)CCC/C1=C\c1cccs1	-2.8%	177.2%	107.8*	39.4*	307.1%	-12.1%
COc1cccc(C(=O)Cn2c(=N)n(C)c3ccccc32)c1	7.5%	61.9%	29.9	30.6*	28.9%	-49.4%
CN(C)CC(C)(C)CN=Cc1c(O)[nH]c2ccccc12	0.2%	4.9%	27.0	-2.1	-8.1%	4.7%
COc1ccccc1NC(=O)C1=C(C)N(c2ccccc2)C(=S)NC1c1cccc(C(F)(F)F)c1 (stereo not drawn)	?	·	3.9	1.0	?	?
COc1ccc(O)c(/C=N/NC(=S)Nc2cccnc2)c1	22.4%	?	90.7*	34.1*	0.522µM*	·
CCc1ccc(-c2nc(CN3CCC(C(=O)N4CCN(c5ccccc5)CC4)CC3)c(C)o2)cc1	1.6%	12.4%	-7.8	-0.4	1.85µM*	7.3%
CC(=O)c1cc(C(=O)NC2CCCc3c2cnn3-c2cc(C)cc(C)c2)[nH]n1 (stereo not drawn)	4.1%	-18.6%	35.1*	29.3*	-9.9%	4.0%
